“And” between values parts separate entries of the source, which are not always exact repeats. Equal entries are not always repeated. Inconclusive results are not listed. Some compounds were tested as several samples or in several runs, with calls that do not always agree. The source made the active and inactive calls. Calls come from the whole dose curve; as a rule, active = well fitted curve in the direction sought with a large enough effect in the repeat runs; inconclusive = weak or mixed curves; inactive = no such curve, though single readings can be large; an effect the other way counts as inactive or inconclusive.

Experiment [1] is described as follows: A CellTox Green Cytotoxicity Assay to monitor cytotoxicity in HEK293 cells - 40 hour (AID 1224871). Note: nearly all actives have a fitted effect of over 45% in size. Note: potency is the fitted concentration of half-maximal effect. The gist of the method: (§1)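 HEK293 cells, 600/well, were preincubated 5 hours and then exposed to compounds at 37 C for up to 40 hours. A cell-impermeant cyanine dye staining dead-cell DNA was read by fluorescence at 0, 8, 16, 24, 32 and 40 h time points.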
Experiment [2] can be described thus: qHTS RealTime-Glo MT Cell Viability Assay in HEK293 cells - 16 hour (AID 1224872). Note: nearly all actives have a fitted effect of over 50% in size. Note: potency is the fitted concentration of half-maximal effect. The gist of the method: (§2)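 Reads taken at 0, 8, 16, 24, 32 and 40 h from the same wells. HEK293 cells (600/well) carried RealTime-Glo reagents from seeding, with compound added after a 5 h settle at 37 C.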
Background: In qHTS, concentration-response curves come from the screen itself.

Experiment [3] is described as follows: qHTS RealTime-Glo MT Cell Viability Assay in HepG2 cells - 8 hour (AID 1224873). Note: nearly all actives have a fitted effect of over 55% in size. The gist of the method:
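HepG2 cells (600/well) mixed with RealTime-Glo MT reagent, settled 5 h at 37 C/5% CO2 before compound addition. Nonlytic NanoLuc luminescence from viable-cell prosubstrate reduction read repeatedly during 40 h treatment at 37 C.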

Experiment [4] in a line: qHTS RealTime-Glo MT Cell Viability Assay in HEK293 cells - 40 hour (AID 1224874). Note: nearly all actives have a fitted effect of over 50% in size. Note: potency is the fitted concentration of half-maximal effect. To be noted: RealTime-Glo luminescence; max response: stronger effect = lower value. The gist of the method:
(§3)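 600 cells/well were plated with the nonlytic NanoLuc/prosubstrate reagent, pre-incubated 5 h, then given 23 nL of compound in DMSO. Incubation at 37 C for 40 h, with luminescence from viable-cell-reduced substrate read repeatedly from 0 h.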

Experiment [5] can be described thus: A CellTox Green Cytotoxicity Assay to monitor cytotoxicity in HEK293 cells - 24 hour (AID 1224875). Note: nearly all actives have a fitted effect of over 45% in size. Note: potency is the fitted concentration of half-maximal effect. A digest of the protocol: as §1
Experiment [6] in a line: A CellTox Green Cytotoxicity Assay to monitor cytotoxicity in HepG2 cells - 16 hour (AID 1224876). Note: nearly all actives have a fitted effect of over 45% in size. Note: potency is the fitted concentration of half-maximal effect. The gist of the method:
(§4)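 HepG2 cells, 600/well, preincubated 5 h with CellTox Green dye, then exposed to Tox21 compounds in DMSO at 37 C for up to 40 h. Dead-cell DNA fluorescence read at the indicated time point.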

Experiment [7] can be described thus: qHTS RealTime-Glo MT Cell Viability Assay in HepG2 cells - 32 hour (AID 1224877). Note: nearly all actives have a fitted effect of over 55% in size. A digest of the protocol: (§5)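 HepG2 suspension premixed with RealTime-Glo reagents is plated at 600 cells per well and left 5 h at 37 C/5% CO2. Compounds in DMSO then go in, and bioluminescence reflecting viable cell number is recorded over 40 h.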
A short description of experiment [8]: A CellTox Green Cytotoxicity Assay to monitor cytotoxicity in HepG2 cells - 24 hour (AID 1224878). Note: nearly all actives have a fitted effect of over 45% in size. Note: potency is the fitted concentration of half-maximal effect. The gist of the method:
as §4

A short description of experiment [9]: A CellTox Green Cytotoxicity Assay to monitor cytotoxicity in HepG2 cells - 40 hour (AID 1224879). Note: nearly all actives have a fitted effect of over 40% in size. Note: potency is the fitted concentration of half-maximal effect. A digest of the protocol: as §4
Experiment [10] is described as follows: A CellTox Green Cytotoxicity Assay to monitor cytotoxicity in HEK293 cells - 32 hour (AID 1224881). Note: nearly all actives have a fitted effect of over 40% in size. Note: potency is the fitted concentration of half-maximal effect. The gist of the method: as §1
Experiment [11] is described as follows: A CellTox Green Cytotoxicity Assay to monitor cytotoxicity in HepG2 cells - 0 hour (AID 1224882). Note: nearly all actives have a fitted effect of over 35% in size. A digest of the protocol: as §4
The nature of experiment [12]: A CellTox Green Cytotoxicity Assay to monitor cytotoxicity in HepG2 cells - 32 hour (AID 1224883). Note: nearly all actives have a fitted effect of over 50% in size. Note: potency is the fitted concentration of half-maximal effect. A digest of the protocol: as §4
Experiment [13] is described as follows: A CellTox Green Cytotoxicity Assay to monitor cytotoxicity in HEK293 cells - 8 hour (AID 1224884). Note: nearly all actives have a fitted effect of over 35% in size. Note: potency is the fitted concentration of half-maximal effect. A digest of the protocol:
as §1

A short description of experiment [14]: qHTS RealTime-Glo MT Cell Viability Assay in HepG2 cells - 16 hour (AID 1224885). Note: nearly all actives have a fitted effect of over 50% in size. A digest of the protocol:
as §5

Experiment [15] is described as follows: qHTS RealTime-Glo MT Cell Viability Assay in HEK293 cells - 24 hour (AID 1224886). The gist of the method:
as §2

The nature of experiment [16]: qHTS RealTime-Glo MT Cell Viability Assay in HEK293 cells - 8 hour (AID 1224887). Note: nearly all actives have a fitted effect of over 50% in size. Note: potency is the fitted concentration of half-maximal effect. A digest of the protocol: as §3
Experiment [17] in a line: A CellTox Green Cytotoxicity Assay to monitor cytotoxicity in HEK293 cells - 16 hour (AID 1224888). Note: nearly all actives have a fitted effect of over 35% in size. A digest of the protocol:
as §1

Experiment [18] in a line: qHTS RealTime-Glo MT Cell Viability Assay in HepG2 cells - 0 hour (AID 1224889). Note: nearly all actives have a fitted effect of over 50% in size. The gist of the method: as §5
The nature of experiment [19]: A CellTox Green Cytotoxicity Assay to monitor cytotoxicity in HepG2 cells - 8 hour (AID 1224890). Note: nearly all actives have a fitted effect of over 45% in size. Note: potency is the fitted concentration of half-maximal effect. A digest of the protocol: as §4
Experiment [20] is described as follows: qHTS RealTime-Glo MT Cell Viability Assay in HEK293 cells - 0 hour (AID 1224880). A digest of the protocol:
as §3
% is set by controls: 0 for no effect and ±100 for the full control effect.

Take `OC[C@@H](O)[C@@H](O[C@@H]1O[C@H](CO)[C@H](O)[C@H](O)[C@H]1O)[C@H](O)[C@@H](O)CO`: the Potency result in [1], in [2], in experiment [3], in experiment [5], in experiment [6] and in [7] was “inactive” each time. Besides, the Potency result in experiment [8], in experiment [9], in experiment [10], in [11], in experiment [12] and in experiment [13] was “inactive” throughout. Also, the Potency entry in [14], in experiment [15], in experiment [16], in experiment [17], in experiment [18] and in [19] was “inactive” each time. Further, the max response in experiment [4] is 5.89% (inactive) and 2.02% (inactive).

For the compound `C=C[C@H]1CN2CC[C@H]1C[C@H]2[C@H](O)c1ccnc2ccc(OC)cc12`, the Potency result in experiment [1], in experiment [2], in experiment [3], in experiment [5], in experiment [6] and in experiment [7] was “inactive” each time. For the same compound, the Potency entry in experiment [8], in [20], in [10], in [11], in experiment [14] and in experiment [16] was “inactive” throughout. In addition, the Potency result in experiment [17], in experiment [18] and in experiment [19] was “inactive” throughout. Moreover, the max response in experiment [4] is -26.3% (inactive) and -11.8% (inactive). Moreover, the Potency in experiment [12] is 54.9 µM (active) and inactive.

For `CC(=O)Oc1ccc(C(c2ccc(OC(C)=O)cc2)c2ccccn2)cc1`, the Potency result in [1], in experiment [2], in experiment [3], in experiment [5], in experiment [6] and in experiment [7] was “inactive” each time. The Potency result in experiment [8], in experiment [9], in [10], in [11], in experiment [12] and in [13] was “inactive” each time. Besides, the Potency entry in experiment [14], in experiment [15], in experiment [16], in [17], in experiment [18] and in experiment [19] was “inactive” in each case. Moreover, the max response in [4] is -20.4% (inactive).

In the case of `CN(C)/N=N/c1nc[nH]c1C(N)=O`, the Potency entry in experiment [1], in experiment [2], in experiment [3], in experiment [5], in experiment [6] and in experiment [7] was “inactive” each time. The Potency result in experiment [8], in experiment [9], in [10], in experiment [11], in experiment [12] and in [14] was “inactive” in each case. Also, the Potency result in experiment [16], in experiment [17], in experiment [18] and in [19] was “inactive” throughout. For the same compound, in experiment [4], the max response was -18.2% (inactive) and -3.15% (inactive).

On to `O=C(O)c1ccc(O)cc1`, for which the Potency result in experiment [1], in experiment [2], in experiment [3], in experiment [5], in [6] and in [7] was “inactive” each time. The Potency entry in experiment [8], in [9], in experiment [20], in [10], in experiment [11] and in experiment [12] was “inactive” throughout. Moreover, the Potency result in experiment [13], in [14], in [16], in [17], in experiment [18] and in [19] was “inactive” in each case. Also, in experiment [4], the max response was -0.345% (inactive) and 9.29% (inactive).

As for `Cc1ccc(C(C)(C)C)c(O)c1`, the Potency in experiment [1] was 23.8 µM (active) and 24.5 µM (active); in experiment [5] it was 23.8 µM (active) and 24.5 µM (active); in experiment [6] it was 38.9 µM (active); in experiment [8] it was 38.9 µM (active); in [9], 34.7 µM (active); in experiment [10] it was 23.8 µM (active) and 21.9 µM (active). For the same compound, the Potency was 38.9 µM (active) in experiment [12]; 18.9 µM (active) and inactive in experiment [13]; “inactive and 43.6 µM (active)” in [19]. In addition, the Potency result in experiment [2], in [3], in [7], in experiment [20], in [11] and in [14] was “inactive” throughout. Also, the Potency entry in experiment [15], in experiment [16] and in experiment [18] was “inactive” throughout. Moreover, the max response in experiment [4] is -23.8% (inactive) and -20.7% (inactive).

Consider `CC(C)(Oc1ccc(Cl)cc1)C(=O)O`, for which the Potency entry in experiment [1], in experiment [2], in [3], in experiment [5], in experiment [6] and in [7] was “inactive” in each case. Besides, the Potency result in experiment [8], in [9], in experiment [20], in experiment [10], in experiment [11] and in [12] was “inactive” each time. Further, the Potency result in [13], in [14], in experiment [15], in experiment [16], in [17] and in experiment [18] was “inactive” in each case. Besides, in [19], the Potency result was “inactive”. Moreover, the max response in [4] is 6.25% (inactive) and 5.25% (inactive).

`CC/C(=C(/CC)c1ccc(O)cc1)c1ccc(O)cc1`: the Potency result in experiment [1], in experiment [3], in experiment [5], in experiment [6], in experiment [7] and in experiment [8] was “inactive” throughout. The Potency result in experiment [9], in experiment [20], in [10], in experiment [11], in [12] and in experiment [13] was “inactive” in each case. Further, the Potency entry in experiment [14], in [17], in experiment [18] and in experiment [19] was “inactive” throughout. Besides, the Potency is 15.4 µM (active) and 30.9 µM (active) in experiment [2]; 12.2 µM (active) and 27.5 µM (active) and 19 µM (active) in experiment [4]; 15.4 µM (active) in experiment [16].

For `CC(C)[C@@H]1CC[C@@H](C)CC1=O`, the Potency entry in [1], in experiment [2], in experiment [3], in experiment [5], in experiment [6] and in [7] was “inactive” each time. In addition, the Potency entry in experiment [8], in experiment [9], in experiment [20], in experiment [10], in experiment [11] and in experiment [12] was “inactive” each time. In addition, the Potency entry in [13], in experiment [14], in [16], in experiment [17], in experiment [18] and in experiment [19] was “inactive” each time. In addition, the max response in experiment [4] is -0.963% (inactive) and 5.54% (inactive).

Regarding `NCCS(=O)(=O)O`, the Potency entry in experiment [1], in experiment [2], in experiment [3], in experiment [5], in experiment [6] and in experiment [7] was “inactive” in each case. Further, the Potency result in experiment [8], in [9], in experiment [10], in experiment [11], in [12] and in [13] was “inactive” throughout. For the same compound, the Potency entry in experiment [14], in [16], in [17], in experiment [18] and in experiment [19] was “inactive” in each case. Also, the max response in experiment [4] is 13.2% (inactive) and 2.94% (inactive).

`c1ccc2ncccc2c1`: the Potency entry in [1], in experiment [2], in [3], in [5], in experiment [6] and in experiment [7] was “inactive” each time. The Potency entry in experiment [8], in experiment [9], in [20], in experiment [10], in [11] and in [12] was “inactive” in each case. Besides, the Potency result in experiment [14], in experiment [15], in experiment [16], in experiment [17], in experiment [18] and in experiment [19] was “inactive” throughout. Also, the max response in [4] is -2.01% (inactive) and 11.7% (inactive).

On to `O=C(O)COCCN1CCN(C(c2ccccc2)c2ccc(Cl)cc2)CC1` (stereo not drawn), for which the Potency result in experiment [1], in experiment [2], in experiment [3], in experiment [5], in experiment [6] and in experiment [7] was “inactive” in each case. Moreover, the Potency entry in experiment [8], in experiment [9], in experiment [20], in experiment [10], in experiment [11] and in experiment [12] was “inactive” each time. Besides, the Potency entry in experiment [14], in experiment [16], in experiment [17], in experiment [18] and in experiment [19] was “inactive” each time. Moreover, the max response in experiment [4] is 5.07% (inactive) and 2.04% (inactive).

The record behind these values is PubChem BioAssay (Tox21).
